# PMC4336329 (PLoS ONE, 2015)
# Screen size: about 310,000 compounds; about 2,200 (0.71%) showed an effect of 50% or more. Effects have a minus sign here. The sample as a whole holds a higher share of strong results than the screen did.
# Biological target: human ether-à-go-go-related gene (hERG) potassium channel (human, UniProt Q12809)
# Test: primary screen, population patch clamp on CHO cells stably expressing hERG; higher = less effect of the substance
# Method: Briefly, Chinese hamster ovary (CHO) cells stably expressing the hERG channel were dislodged from tissue culture flasks and dispensed into PPC plates. […] During the recording, background leak currents were estimated by a 100 ms step to -80 mV from an initial holding potential of -70 mV and subtracted from the subsequent current measurement. The campaign was conducted in two phases using slight differences in recording protocol. In the first phase, the initial voltage pulse used a 100 ms step to -30 mV from a holding potential of -70 mV, a 2 s conditioning step to +25 mV, and a 2 s test step to -30 mV. During the second phase of the screen, the potential during the conditioning step was raised to +45 mV. In both phases of the campaign, a secondary voltage pulse was applied using the same parameters as the second phase initial pulse. The initial and secondary pulses were applied in the absence of compound, and upon application of 1 μM and 10 μM test concentrations. Small molecule effects on hERG current density were quantified by […].
# Sequence of human ether-à-go-go-related gene (hERG) potassium channel (Q12809 whole entry, looked up): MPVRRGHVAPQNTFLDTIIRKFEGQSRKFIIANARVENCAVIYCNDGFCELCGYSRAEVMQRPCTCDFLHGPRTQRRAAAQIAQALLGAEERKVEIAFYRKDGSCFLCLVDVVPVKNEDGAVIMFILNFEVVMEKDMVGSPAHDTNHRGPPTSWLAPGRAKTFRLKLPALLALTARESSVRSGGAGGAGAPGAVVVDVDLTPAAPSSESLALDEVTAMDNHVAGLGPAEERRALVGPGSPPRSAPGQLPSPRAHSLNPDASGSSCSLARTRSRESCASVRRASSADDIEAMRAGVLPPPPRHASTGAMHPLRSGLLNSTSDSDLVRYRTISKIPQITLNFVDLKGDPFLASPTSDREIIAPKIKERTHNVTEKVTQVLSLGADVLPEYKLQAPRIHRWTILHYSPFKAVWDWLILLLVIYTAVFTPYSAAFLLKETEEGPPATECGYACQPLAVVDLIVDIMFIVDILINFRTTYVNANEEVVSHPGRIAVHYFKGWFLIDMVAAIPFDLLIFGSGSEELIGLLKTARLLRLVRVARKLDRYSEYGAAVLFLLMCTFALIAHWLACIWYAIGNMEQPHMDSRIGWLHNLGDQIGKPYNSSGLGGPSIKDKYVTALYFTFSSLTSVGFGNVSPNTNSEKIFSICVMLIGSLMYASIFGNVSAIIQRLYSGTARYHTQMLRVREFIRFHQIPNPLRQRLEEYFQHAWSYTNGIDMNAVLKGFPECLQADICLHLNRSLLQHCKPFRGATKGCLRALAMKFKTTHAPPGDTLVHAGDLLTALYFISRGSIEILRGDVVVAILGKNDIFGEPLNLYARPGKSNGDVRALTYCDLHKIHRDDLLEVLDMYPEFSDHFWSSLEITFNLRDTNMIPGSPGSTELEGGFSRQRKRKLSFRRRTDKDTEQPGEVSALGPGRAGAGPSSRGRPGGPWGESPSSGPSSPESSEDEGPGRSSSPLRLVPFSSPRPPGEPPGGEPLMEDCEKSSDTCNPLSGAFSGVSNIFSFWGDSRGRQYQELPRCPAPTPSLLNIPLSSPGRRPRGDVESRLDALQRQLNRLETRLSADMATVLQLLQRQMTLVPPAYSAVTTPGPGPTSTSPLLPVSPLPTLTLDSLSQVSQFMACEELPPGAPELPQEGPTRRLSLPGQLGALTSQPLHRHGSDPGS
row,Structure (SMILES),"hERG current change (%, negative = inhibition) at 1uM"
1,COc1ccc(C)cc1NC(=O)C1CCCN(S(=O)(=O)c2ccc(-n3cnnn3)cc2)C1 (stereo not shown),-71.4%
2,CCn1c(SCc2nc(CC(=O)Nc3ccccc3OC)no2)nnc1-c1cccs1,-19.1%
3,CCOc1ccc2c(c1)sc(N)[n+]2Cc1cc(C)cc2cccnc12.[Br-],-56.2%
4,Cc1ccc(S(=O)(=O)N2CCC(=O)N(CCOCc3cccc(F)c3)CC2)cc1,7.15%
5,CC(NC(=O)c1cc(S(=O)(=O)N(C)C)ccc1Cl)c1ccc(-n2ccnc2)cc1 (stereo not shown),-55.3%
6,CCN1CCN(c2nc(Nc3cccc(C)c3)nc(N)c2[N+](=O)[O-])CC1,-36.9%
7,COc1ccc(F)c(CN2CCC(CO)(Cc3cccc(C(F)(F)F)c3)CC2)c1,-1.43%
8,O=C(NC(=S)Nn1cnc2c(cnn2-c2ccccc2)c1=O)c1ccc(Cl)cc1,11.4%
9,N#Cc1nc(COc2cccc(Cl)c2)oc1NCc1ccco1,-1.39%
10,Cc1ccc2nc(CSc3nnc(-c4ccco4)o3)cc(=O)n2c1,-54%
11,COc1ccc(CC2(CO)CCN(C(C)Cc3ccc(Cl)cc3)CC2)cc1 (stereo not shown),-80%
12,COC(=O)c1ccc(CS(=O)(=O)c2ccccc2C)o1,2.66%
13,Cc1ccc(NC(=O)CCn2nc(C)cc2C)c(C)c1,8.75%
14,C/C=C/c1ccc(OC(C)=O)c(OC)c1,8.76%
15,COc1ccc(N=C(C)C2=C(O)COC2=O)cc1,4.93%
16,Cc1ccccc1Cn1c(C)nc2ccccc21,10.4%
17,O=C(NC1CCN(Cc2ccccc2)CC1)c1ccccc1,2.84%
18,Cc1ccc(C2CCN(C(=O)Nc3ccccc3)C2)cc1 (stereo not shown),11.5%
19,COCCCN=Cc1c(-c2ccccc2)[nH]n(-c2nc3ccccc3s2)c1=O,-55.9%
20,CCCN1CCC(=O)N([C@H](CSc2ccccc2)Cc2ccccc2)CC1,-48.9%
21,FC(F)(F)c1ccccc1NC(=S)N1CCN(c2ncccn2)CC1,11.5%
22,COc1cccc(N2CCN(S(=O)(=O)c3ccc(-c4coc(C)n4)cc3)CC2)c1,11.7%
23,N/C(Cc1ccc([N+](=O)[O-])cc1)=N\OC(=O)c1ccc([N+](=O)[O-])cc1,-56.7%
24,C/C(=N\NC(=O)CN1CCN(S(=O)(=O)c2ccc(C)cc2)CC1)c1ccc(O)cc1,9.16%
25,CCn1nc(C)cc1C(=O)Sc1cccc(Cl)c1,10.9%
26,Cn1cc(CN2CCC(n3nccc3NC(=O)c3ccccc3Cl)CC2)cn1,-4.32%

row,Structure (SMILES),"hERG current change (%, negative = inhibition) at 1uM"
1,COc1ccc(S(=O)(=O)Nc2ccc(-c3ccc(N4CCCC4)nn3)cc2)cc1C,11.6%
2,Cl.O=C(NCCCn1ccnc1)c1cc(Cl)cc(Cl)c1,4.65%
3,COc1cc2c(cc1OC)CN(C(=O)COc1ccccc1[N+](=O)[O-])CC2,9.5%
4,CN1CCC(=NOc2ccc([N+](=O)[O-])cc2)CC1,-56%
5,CCCn1c(=N)n(CC(O)COc2cccc(C)c2)c2ccccc21.Cl (stereo not shown),-60%
6,CCc1ccc(CN2CCC(n3nccc3NC(=O)c3ccc4c(c3)OCO4)CC2)cc1,-58.4%
7,CCCn1ncc(CN2CCC(n3nccc3NC(=O)c3ccccc3OC)CC2)c1C,-73.2%
8,CCN(CC)CCCNC(=O)C(C)n1c2ccccc2c2nc(=O)cc(C)n21 (stereo not shown),12.7%
9,NC(=O)c1sc2nc(N3CCCCC3)c3c(c2c1N)CCCC3,4.86%
10,COc1cc(S(=O)(=O)N2CCN(C(=O)c3ccco3)CC2)ccc1Cl,8.83%
11,COc1ccc(S(=O)(=O)NC2CCCCC2)cc1C(=O)N1CCCCC1,0.2%
12,CC(NC(=O)C(=O)NCCN1CCN(C(=O)c2ccccc2Br)CC1)c1ccccc1 (stereo not shown),9.08%
13,C/C(=N\Nc1nc2ccccc2[nH]1)c1ccccn1,-55.5%
14,O=C(O)c1ccc(C[n+]2c(-c3ccccc3)csc2Nc2ccccc2)cc1.[Br-],8.98%
15,COc1ccc(-n2c(SCC(=O)Nc3ccccc3)nnc2-c2ccoc2C)cc1,11.7%
16,Cc1cccc(CCNCc2cc3cccc(C)c3[nH]c2=O)c1,-35.7%
17,Cc1ccc(Nc2nc(N)nc(CN3CCN(Cc4ccc5c(c4)OCO5)CC3)n2)cc1,-53.4%
18,CCOC(=O)c1cccc(NC(=O)CCNS(=O)(=O)c2cc(Br)cnc2N)c1,14.4%
19,Cc1cccc(C(=O)NCC2CCN(C(=O)c3cccc(C)c3)CC2)c1,-2.21%
20,Cc1ccc(S(=O)(=O)NCCC(=O)NNC(=O)c2ccccc2O)cc1C,-9.68%
21,CCOc1ccc(OCCN2CCCCC2)cc1.O=C(O)C(=O)O,-4.9%
22,O=C(CSc1cccc[n+]1[O-])C12CC3CC(CC(C3)C1)C2,6.16%
23,CCOC(=O)C1(CCOc2ccccc2)CCN(Cc2ccc(COC)o2)CC1,-41.9%
24,COc1ccccc1CN1[C@@H](CC(=O)O)c2cc(F)ccc2S1(=O)=O,13.9%
25,CCOCCCn1c(SCC(=O)NCc2ccco2)nc2c(sc3ccccc32)c1=O,3.64%
26,C=CCn1c(SCC(=O)N(CC)C2CCS(=O)(=O)C2)nc2ccccc2c1=O (stereo not shown),-81.6%

row,Structure (SMILES),"hERG current change (%, negative = inhibition) at 1uM"
1,COc1ccc(OC)c(CN2CCC(Cc3ccccc3)CC2)c1.O=C(O)C(=O)O,-61.9%
2,COC(C(=O)Nc1ccc(S(=O)(=O)Nc2ccc(C)c(C)c2)cc1)c1ccccc1 (stereo not shown),1.3%
3,CCOC(=O)c1oc2ccccc2c1CN1CCOCC1.Cl,-5.9%
4,COc1ccccc1C(=O)C1CCCN(Cc2ccc(Oc3ncccn3)cc2)C1 (stereo not shown),-0.388%
5,c1ccc(-c2noc(-c3ccc4c(c3)OCO4)n2)nc1,14.3%
6,O=C(NC(=S)Nc1ncc(Br)cc1Br)c1cncc(Br)c1,4.04%
7,Cl.Fc1cccc(Nc2c3c(nc4ccccc24)CCC3)c1,-9.35%
8,Cc1ccc(-c2cc(-c3ccccc3)cc(-c3ccccc3)[n+]2-c2ccc(C(=O)O)cc2)cc1.[O-][Cl+3]([O-])([O-])[O-],7.88%
9,O=C(CCCN1C(=O)/C(=C/c2ccccc2Cl)SC1=S)Nc1ccccn1,4.44%
10,Cc1cc(OCc2cccc(S(=O)(=O)N3CCOCC3)c2)ccc1Cl,4.05%
11,CC(C)CCNC(=O)Cc1csc(-c2ccccc2)n1,6.54%
12,CCn1nc(C(C)C)cc1C(=O)N1CCCC(CO)(Cc2ccc(F)cc2F)C1 (stereo not shown),5.81%
13,CCOC(=O)N/N=C/c1ccc(C)o1,5.21%
14,COc1ccc(CCn2c(=N)c(S(=O)(=O)c3ccccc3)cc3c(=O)n4ccccc4nc32)cc1,10.8%
15,O=C(Cc1ccc(Cl)cc1)N1CCc2ccccc2C1,21.7%
16,CC(=O)Nc1cc2c(cc1NC(=O)c1cnccn1)OCCO2,19.8%
17,CCOc1ccccc1CN1C(=O)NC(C)(c2ccccc2)C1=O (stereo not shown),-0.418%
18,Cc1ccc2[nH]cc(C(=O)CCl)c2c1,15.2%
19,O=C1c2ccccc2C(O)(c2ccccc2)N1C1CC1 (stereo not shown),-8.45%
20,CC(C)c1ccc(CN2CCC(Oc3ccc(C(=O)N4CCCC4)cc3)CC2)cc1,-33.7%
21,COc1ccc(CNc2nc3c(c(=O)n(Cc4ccc(Br)cc4)c(=O)n3C)n2C)cc1,-10.5%
22,O=C(COc1ccccc1)N(Cc1ccco1)c1ccc(O)cc1,8.59%
23,COCCNC(=O)c1cccc(OC2CCN(Cc3ccc(F)cc3OC)CC2)c1,10.6%
24,CCN(CC)c1ccc(NC(=O)CN2CCN(CC(=O)Nc3ccc(OC)cc3)CC2)cc1,-59.5%
